# Source: PubChem
# TRPV1 potentiator = human TRPV1 potentiation | Q8NER1 | TRPV1-expressing cells, Fluo-8 calcium influx, capsaicin EC20 potentiation | potentiation, % at 8.33 µM | hit rate 0.02% among 320,000 | AID 540277; in the data active = potentiation above about 80%; inconclusive = between about 30% and that limit; note: 0% is about no effect
#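 TRPV1-expressing cells were cultured overnight at 35.5C and loaded with Fluo-8 calcium dye for 40 to 90 min at room temperature. After a 10 s baseline, compound was added and calcium influx was read kinetically for 3 min (ex 480/em 520 nm).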
# KCNH2 WT inh = inhibitors of human wildtype KCNH2 potassium channel; Q12809; U2OS, BacMam KCNH2, thallium flux FluxOr; hits give low values; activity change, % at 1.84 µM; hit rate 0.37% among 340,000;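 active = maximum activity change below -70%; inconclusive = maximum activity change between -70% and -50%; inactive = maximum activity change above -50%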; note: % is set by controls: 0 for no effect and ±100 for the full control effect
#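 U2OS cells were transduced with wild-type KCNH2 virus (2.03 x 10^8 / mL) for 4 h at room temperature, then cultured overnight at 37 C. Thallium flux was read with FluxOr dye. Rate constants were normalized to DMSO controls.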
# TRPV1 ag = agonists of human vanilloid receptor 1 (TRPV1) | Q8NER1 | TRPV1-expressing cells, Fluo-8 calcium influx, agonist mode | activation, % at 8.33 µM | hit rate 0.19% among 320,000; in the data active = activation above about 80%; inconclusive = between about 30% and that limit; note: 0% is about no effect
#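 Cells expressing TRPV1 were dye-loaded with Fluo-8 and read kinetically: 10 s baseline, 3 min after compound (agonist portion), then 2 min after EC20 capsaicin (allosteric enhancer portion). Calcium-bound dye fluorescence at 480/520 nm.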
# KCNH2 3.1 block = blocks the human KCNH2 3.1 channel isoform; activity change, % (tested at about 1.8 µM); hit rate 0.95% among 340,000; U2OS KCNH2 3.1, thallium flux FluxOr; hits give low values;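 active = maximum activity change below -70%; inconclusive = maximum activity change from -70% to -50%; inactive = maximum activity change above -50%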;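 note: thallium influx rate constant from kinetic fluorescence after stimulation buffer; % is set by controls: 0 for no effect and ±100 for the full control effect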
#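 Measured as rate of thallium-driven FluxOr signal in transduced U2OS cells carrying the 3.1 channel, read kinetically for 2 min upon stimulation; values are rate constants scaled to DMSO control wells.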
# An asterisk follows results filed as active; ? = inconclusive; . = not tested or not shown. Compounds with a hit are over-represented: about 1.2% of the library has one in this group of screens.
SMILES,TRPV1 potentiator,KCNH2 WT inh,TRPV1 ag,KCNH2 3.1 block
Cc1cc(C)c2c(CN3CCN(C/C=C/c4ccccc4)CC3)cc(=O)oc2c1,7,-101*,-5,-87*
Clc1cccc(-c2ccc(-c3nc4ccccn4c3NCc3ccccc3)cc2)c1,.,0,.,5
Cc1ccc([C@H]2C[C@H](O)[C@@H](n3cc(C4CC4)nn3)CN2C(=O)C2CCCCC2)cc1,.,-12,.,-3
O=C(Nc1ccc(Oc2c(F)c(F)c(F)c(F)c2F)cc1)OC1CCN2Cc3ccccc3N=C12 (stereo not drawn),11,-83*,-11,-100*
CC(C)(C)OC(=O)NCc1ccc(CNC(=O)c2nc[nH]c2C(=O)N2CCN(C(=O)OC(C)(C)C)CC2)cc1,1,-3,8,3
COc1cccc(C(=O)CN2C3=NCCCN3c3ccccc32)c1,9,-6,2,-93*
COc1ccc(N2CCN(CCCNC(=O)c3cc4sccc4n3C)CC2)cc1,12,-109*,2,-94*
O=C(/C=C/c1ccc(N2CCC(c3ccccc3)=N2)cc1)c1ccccc1,13,-74*,23,.
CN1CCN(c2nc(-c3ccccc3Cl)nc3ccccc23)CC1,7,25,8,-5
CC(=O)Nc1c(C(=O)Nc2ccc3c(c2)OCO3)oc2ccccc12,-13,-72*,?,6
CC[C@]12c3[nH]c4ccccc4c3CCN1C(=O)C(CC(=O)NCCN1CCOCC1)C[C@@H]2C(=O)N1CCN(C(=O)C2CC2)CC1 (stereo partly drawn),.,-114*,.,6
O=C(CCCc1ccccc1)N1CCN(C2CCCCC2)CC1,-14,5,22,16
Cc1ccc(OCCN2CCN(c3nc(NCc4ccco4)c4ccccc4n3)CC2)cc1,-8,-131*,5,-104*
O=C1NCN(c2ccccc2)C12CCN(CCCC(c1ccc(F)cc1)c1ccc(F)cc1)CC2,7,-194*,-3,1
CC1CCCCCCC1OC(=O)c1ccccc1C(=O)O (stereo not drawn),.,-8,.,4
CCCCCCSc1ccc(-c2nc3ccc(C)cn3c2NCc2ccccc2)cc1,?,10,?,-16
C=C1C=C(C(F)F)n2ncc(C(=O)Nc3ccc(C(C)CC)cc3)c2N1 (stereo not drawn),-1,.,1,.
O=C(CN1CCN(C(=O)C2CC2)CC1)Nc1ccc(Cl)cc1F,10,4,-3,-8
Cc1cc(NC(=O)CSCC(=O)N2CCN(c3ccccc3)CC2)no1,.,-3,.,34
O=C(NCC(c1ccccc1)N1CCCC1)C1CCN(C(=O)Nc2ccccc2)CC1 (stereo not drawn),-7,2,16,11
O=C(COC(=O)c1cccc(Cl)c1)Nc1cccc(S(=O)(=O)NC2=NCCC2)c1,.,-2,.,26
COc1ccc(-c2nc3cc(C)ccn3c2NCc2ccc3c(c2)OCO3)cc1,-16,-83*,?,-81*
CCN(CCn1cccn1)C(=O)CCc1nnc(C2(c3ccc(Cl)cc3)CCC2)o1,-10,-137*,1,-194*
Cn1cc(CN2CCC(n3nccc3NC(=O)c3ccccc3Cl)CC2)c2ccccc21,9,-79*,2,-15
CCN1Cc2cc(OC)ccc2-c2ccccc2S1(=O)=O,.,12,.,10
SMILES,TRPV1 potentiator,KCNH2 WT inh,TRPV1 ag,KCNH2 3.1 block
C=CCN(c1ccc(C(=O)Nc2ccc3c(c2)n(C)c(=O)n3C)cc1)S(C)(=O)=O,2,-284*,1,4
Cc1ccc(S(=O)(=O)CC2CSc3nnc(C)c(=O)n32)cc1 (stereo not drawn),8,-5,1,-93*
O=C(NC(=S)NNC(=O)c1ccccc1[N+](=O)[O-])c1ccc(Br)cc1,-7,1,14,1
COc1cc(NC(=O)c2ccc3c(SCC(=O)O)c4c(nc3c2)CCCC4)cc(OC)c1OC,2,.,1,-77*
S=c1[nH]nc(CSCCOc2ccc(Cl)cc2Cl)o1,6,-154*,0,-166*
O=C(C1CCCCC1)N1CCC(c2nc3ccccc3[nH]2)CC1,-13,1,0,-90*
CC(=O)c1ccc(NC(=O)C(C)Sc2nnc(-c3ccncc3)n2C2CC2)cc1 (stereo not drawn),.,3,.,-1
O=C(c1cc(-c2cccc(O)c2)on1)N1CCCC1,-4,-228*,-1,-188*
O=C(NC(CSC(=O)c1ccccc1)C(=O)O)OCc1ccccc1 (stereo not drawn),.,-7,.,18
COC(=O)CC(NC(=O)c1cccs1)c1ccc(OC)c(OC)c1 (stereo not drawn),?,-11,4,8
CCOC(=O)[C@H]1[C@H]2COc3ccc(C)cc3[C@@H]2N2C(=O)c3ccccc3NC(=O)[C@@]12C,7,3,90*,2
Cc1noc(C)c1NC(=O)Nc1ccc2c(c1)C(=O)N([C@@H](C)CO)C[C@@H](C)[C@@H](CN(C)Cc1ccc3c(c1)OCO3)O2,.,0,.,.
Cc1cc(S(=O)(=O)N2CCC(NC(=O)C34CC5CC(CC(C5)C3)C4)CC2)ccc1-n1cnnn1,-12,11,81*,-89*
CC(Sc1nc2ncc(Cl)cc2[nH]1)C(=O)NC1(C#N)CCCCC1 (stereo not drawn),-4,-22,0,1
Oc1ccc(C[C@H]2CNC(=S)N2CC2CCCN2C[C@H](Cc2ccc(O)cc2)N2C[C@H](Cc3ccc(O)cc3)N(CC3CCCCCC3)C2=S)cc1 (stereo partly drawn),.,-15,.,-13
O=C(CNc1cccc(C(F)(F)F)c1)N/N=C/c1cccc(Br)c1,5,-3,11,-6
COc1cccc(OC)c1OCCN1CCN(C(c2ccccc2)c2ccccc2)CC1,10,?,4,-103*
Cc1cc(NC(=O)c2ccc(-c3ccccc3F)o2)no1,-15,-15,?,-198*
COc1ccc(CC(=O)N/N=C(/C)CC(=O)N(C)c2ccccc2)cc1,1,4,-3,-92*
CC(C)C[C@H]1CNC(=S)N1CC1CCCN1C[C@H](CC(C)C)N1C[C@H](CC(C)C)N(CCc2ccccc2)C1=S (stereo partly drawn),.,-7,.,2
COC(=O)CC(c1ccc(OC)c(OC)c1)c1ccc(OC)c(OC)c1,-7,-212*,1,-5
COc1ccc(Cn2nnnc2C(c2cccs2)N2CCN(c3ccccc3)CC2)cc1 (stereo not drawn),-7,2,-1,1
COc1cc(NC(=O)CCN2CCN(C/C=C/c3ccccc3)CC2)cc(OC)c1,19,28,2,-38
CC1CCN(C(=O)CCCOc2ccc(Cl)cc2)CC1,-11,15,80*,-2
CC(=O)OCC1CC(COC(C)=O)C(COC(C)=O)CC1COC(C)=O (stereo not drawn),.,20,.,-2
SMILES,TRPV1 potentiator,KCNH2 WT inh,TRPV1 ag,KCNH2 3.1 block
CCOc1ccc(NC(=O)CN(C)C(=O)C2CCN(C(=O)c3ccc(Cl)cc3)CC2)cc1OCC,3,-2,-1,-3
O=C(Cc1cccs1)Nc1cccc(-c2ccc3nncn3n2)c1,85*,-13,3,2
O=c1c2cccnc2[nH]c(=S)n1CCCN1CCN(c2ccccc2F)CC1,5,17,2,-8
COc1ccc(CNc2nc(-c3cccnc3)nn2S(C)(=O)=O)cc1,?,2,2,-76*
O=C(/C=C/c1cccs1)c1ccc(NC(=O)c2ccccc2F)cc1,18,-4,10,-9
CCC(C)Sc1cc(-c2nc3cc(C)ccn3c2NC2CCCCC2)ccc1OC (stereo not drawn),.,38,.,-5
